The target of the assay is T1, USP38, Q8NB14.
T1 chain: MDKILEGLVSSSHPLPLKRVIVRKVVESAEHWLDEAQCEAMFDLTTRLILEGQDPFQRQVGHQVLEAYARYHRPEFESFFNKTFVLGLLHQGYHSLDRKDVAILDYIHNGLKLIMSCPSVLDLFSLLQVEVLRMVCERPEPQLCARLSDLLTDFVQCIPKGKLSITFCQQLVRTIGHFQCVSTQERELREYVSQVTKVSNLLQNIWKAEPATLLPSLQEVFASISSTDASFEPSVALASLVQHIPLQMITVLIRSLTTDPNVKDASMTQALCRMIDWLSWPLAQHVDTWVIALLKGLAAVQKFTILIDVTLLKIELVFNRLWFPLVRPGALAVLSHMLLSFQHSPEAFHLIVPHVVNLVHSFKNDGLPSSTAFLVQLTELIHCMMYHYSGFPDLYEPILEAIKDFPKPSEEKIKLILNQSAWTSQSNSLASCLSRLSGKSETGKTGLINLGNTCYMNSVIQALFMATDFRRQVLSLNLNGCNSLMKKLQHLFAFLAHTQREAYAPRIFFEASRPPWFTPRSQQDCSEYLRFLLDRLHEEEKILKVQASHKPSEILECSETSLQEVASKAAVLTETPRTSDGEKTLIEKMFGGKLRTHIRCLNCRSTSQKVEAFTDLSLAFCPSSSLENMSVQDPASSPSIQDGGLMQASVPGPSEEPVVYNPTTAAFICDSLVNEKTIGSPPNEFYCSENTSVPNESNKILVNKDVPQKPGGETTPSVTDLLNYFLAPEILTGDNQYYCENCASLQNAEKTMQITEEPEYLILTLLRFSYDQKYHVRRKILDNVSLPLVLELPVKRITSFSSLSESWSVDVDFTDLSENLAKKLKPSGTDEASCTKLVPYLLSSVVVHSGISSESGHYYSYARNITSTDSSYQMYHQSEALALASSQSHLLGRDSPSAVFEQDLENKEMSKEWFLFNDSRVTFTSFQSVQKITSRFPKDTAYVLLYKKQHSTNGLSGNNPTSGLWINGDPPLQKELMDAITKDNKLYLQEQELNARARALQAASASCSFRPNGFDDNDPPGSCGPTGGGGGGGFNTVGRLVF
As to the kind of experiment: median log2 fold change of GCK-ALFA target abundance (FLAG IP / Myc IP barcode read proportion) (log2 ratio); each designed protein is fused to an ALFA-tag nanobody in HEK293 cells to bring the named protein to FLAG-tagged glucokinase (GCK); Myc marks an untargeted standard; higher = target protein stabilised (more abundant). The conditions noted are these: target protein: 3xFLAG-MCP-GCK-ALFA reporter; HEK293 landing pad (RPLP). The gist of the method:
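Sequencing of reverse-transcribed, amplified circular RNA barcodes from anti-FLAG and anti-Myc immunoprecipitates provided the readout for an ALFA-nanobody-fused binder library recombined into HEK293 landing-pad cells. Those cells were induced with 2 μg mL^−1 doxycycline, transfected with a plasmid expressing a FLAG-tagged target and a Myc-tagged standard, and lysed after 48 h. Target abundance is the per-binder median log2 ratio of FLAG to Myc barcode read proportions. Only barcodes at a proportion of ≥10^−7 in both replicates and binders with ≥3 barcodes per replicate were kept, with a 10^−6 pseudocount added before the two replicates were pooled.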

B1: usp_38_diff_out_20_123_446 (protein)
chain: MEEARERAERLLERARQLLENAKQILKFVKAGVLSKETIESNIKFIESQIEYLERERERLREEHPELEELLEEIDRVLEETREVLKEIKAAAAAREAAEA
With B1, the “median log2 fold change” value stood at 0.247.

B2: usp_38_diff_out_20_123_449 (protein)
chain: SEELRERAERLLRDAERLLENAKQILKFVEAGVLSEETVEAHIEMIEAHIEYIEREIERLRREDPSLAPLLERVERVLEEVKEVLEKIKEAAEKRKEEEK
In the case of B2, the “median log2 fold change” value turned out to be 0.117.

B3: usp_38_diff_out_1_162_43 (protein)
chain: DVEKVLEQAKELLEKAEKKIKEAEKALKEGKLEEAEKYLDEAWELLGQLAKLLREARRLRRELDPERQAEVTKKLKELNEKANKLIDKLTKLEEEVFLKK
Regarding B3, the “median log2 fold change” value is -1.34.

B4: usp_38_diff_out_1_162_40 (protein)
chain: ELEEVLREAREAIERARELLERAKEALEEGRLEEAERLLDEAADELGRAARLLREARRLLRELPPEEREKYREELEKLERELRELIDEYTELAREVFLRR
Consider B4, for which the “median log2 fold change” value is -0.209.

B5: usp_38_diff_out_20_123_450 (protein)
chain: SEELREEAEELLRRAEQLLENSEQILKFVKAGVLSEETIKSHIEMIESQIKYIEEKIERLRKEDPSLEPLLEEVEKIREEVKKTLEEIKKAAEERKKEEA
Regarding B5, the “median log2 fold change” value was determined as 0.529.

B6: usp_38_diff_out_1_162_42 (protein)
chain: KLEELLEQAKRALAEAEELLERAEEALAAGRLEEARRYLDRAWDALGRLAQLLREARRLLRELSPEEREKARKQLKELEARADELIDRLVELEREVFLRE
On to B6, for which the “median log2 fold change” value is -0.0981.

B7: usp_38_diff_out_20_123_451 (protein)
chain: SEELRKEAEELLKRAKQLLENAKQILKFVKAGVLSEETIEAHIKMIESQIKYIEEKIKELREKDPSLKPLLEEVEKVVKEVKETLKEIKEAAEKRRKEKA
As to B7, the “median log2 fold change” value came to 0.227.

B8: usp_38_diff_out_20_123_452 (protein)
chain: AAALRAEAEALLARAQQLLENAEQVLKFVKAGVLSEETVEEHIEMFEAHIEYLEAERARLAAEAPELAPLLAQIDEAIAKAKEVLEKIKEELEKRREEEE
Consider B8, for which the “median log2 fold change” value turned out to be 0.438.

B9: usp_38_diff_out_1_162_48 (protein)
chain: EVEELLKKAKEKLKEAKELIKKAKEALKAGDLETAKKYLDKAWDLLGELAKLLREARRKMRELSPEERKKVRKELKKLEEEADKLIDELTKLETEVFLKE
Regarding B9, the “median log2 fold change” value is -0.368.

B10: usp_38_diff_out_1_153_34 (protein)
chain: SRLEELRKRVEEITKRAKELKKRAEELIESGEATLEKVDELADELGRLAVELREVRSEAAEDGDYYRELKPLFDEAEKALNEAVDALNEAGRLVFLKEAE
Turning to B10, the “median log2 fold change” value was 0.122.

B11: usp_38_diff_out_1_153_30 (protein)
chain: SELEELEKEIKKITEEAKKLKKEAEELIKSGKATREKVDKLADELGKLAVRLREIRSKAAESGDYYKKLKPLFKEAEKALNEAVDALEKAGRLVFEKEAE
As to B11, the “median log2 fold change” value was -0.0674.

B12: usp_38_diff_out_1_153_33 (protein)
chain: SKLEELKARVEALTAEAKALEKEAKALIESGKATREKVDALADRLGALAVELRELRSEAAESGEYYKELKPLFDEANAALDAAVDALEKLGRLVFEKEAE
Turning to B12, the “median log2 fold change” value is 0.179.

B13: usp_38_diff_out_1_162_46 (protein)
chain: EVEKLLEEAEKLLEEAKELIEKAKEAFKEGKLEEAEKYLDEAADKLGQLAKLLREARRLRRELSPERQEEVRKRLRELEERANELIDEYTELETEVFLAK
Turning to B13, the “median log2 fold change” value is -1.08.

B14: usp_38_diff_out_1_162_39 (protein)
chain: RLEELLEEARRAIEEARRLLEEAERAFKAGDLEEARRLLDRAADALGRAAQLLREARRLMRDLPPEEREKVREELDRLEEELDRLIDRYTELATRVFLAE
For B14, the “median log2 fold change” value amounted to 0.185.

B15: usp_38_diff_out_1_162_41 (protein)
chain: DIEKVLEQAQKALEEAEKLLKEAEKALKEGDLEEAEKYIRKAWDKLGQLAQLLREARRLLRELSPEERKKYREQLDKLEAKADELIDRLVKLEKEVFLKK
With B15, the “median log2 fold change” value is -0.214.

B16: usp_38_diff_out_1_153_35 (protein)
chain: SELDKLKAELADITAKANALKKEIEAAIKAGTMTREKVDAAWDELGALAKRLAEIRSKAAENPELYPKLKADIDAANAALDAAIDALNEAATKVFLKEAE
For B16, the “median log2 fold change” value was found to be 0.136.

B17: usp_38_diff_out_1_153_29 (protein)
chain: SELEELKARVEKITKEAEALKKEAEKLIADGTATREKVDALADKLGALAVELREIKSKAAESGEYYKKLKPLFDKAEAALNEAVDALNRAATLVFEREAA
Turning to B17, the “median log2 fold change” value was -0.161.

B18: usp_38_diff_out_1_153_36 (protein)
chain: SELDELKARLDAITAEANALKAEINAAIEAGTMTREQVDAAWDRLGALAKELAEIRAKAAEKPELYPQLKPAIDAATAALNAAIDALNEAARLVFLREAE
Consider B18, for which the “median log2 fold change” value stood at 0.22.

B19: usp_38_diff_out_1_153_28 (protein)
chain: SKLEELKKRVEEITKEAKELKKEAEKLIKSGKATLEKVEELADKLGKLSVELREIRSEAAEDEEYYKELKPLFKEAEKALNEAVDALEKAGRLVFEKMAE
Regarding B19, the “median log2 fold change” value is -0.31.

B20: usp_38_diff_out_1_162_37 (protein)
chain: RAEELLERLREHTERLRRLVEEAKRRLDTLSAEELRAMADELADAIAETDELIREARRLMVDLDPERREEARRAIEEARRAADEAVEVYEQLVLRSIELE
Regarding B20, the “median log2 fold change” value amounted to 0.216.

B21: usp_38_diff_out_1_9_443 (protein)
chain: SVDDVIIEALEKALEDGLKELKELEKKAEKALKAGDKAQAEALLKRLIRNAEGLIAAAKDAIKLAKKAGLEERAKRLEEMLKEAEKLLEEAKKKLKELKA
For the molecule B21, the “median log2 fold change” value turned out to be 0.0775.

B22: usp_38_diff_out_20_123_454 (protein)
chain: SEELRKEAEELLRRAEQLLENAEQILKFVKAGVLSLEKVEEHIKFIEEHIKYLEEKLKELKKKDKSLKELLEKIEELIKKTKEVLKEIKEAVEKRKKEAA
Turning to B22, the “median log2 fold change” value is 0.308.

B23: usp_38_diff_out_1_153_32 (protein)
chain: SELEELKKKVEEITKKAKELKKEAEKLIADGTATLEKVDALADELGALAVELREIRSKAAESGDYYKKLKPLFDEANAALNEAVDALNRAGTLVFEREAE
Regarding B23, the “median log2 fold change” value was -0.165.

B24: usp_38_diff_out_20_123_455 (protein)
chain: SEELRERAERLLKRSKQLVENAKQILKFVKAGVLSEETVEEHIKFLEDLIKYFEEELERLKKEDPSLKELLEEVEAAIKEAKEVLKEIKEAAEKRKKEEE
With B24, the “median log2 fold change” value is 0.12.

B25: usp_38_diff_out_20_123_447 (protein)
chain: SEELRARAERLLRQAEQLLENAEQILKFVKAGVLSKETQKAHIEFIESQIETIRREIERLRAEDPSLAELLARIEEVLRKVEETLEEIKKAVEKREKEEA
B25: the “median log2 fold change” value is 0.258.

B26: usp_38_diff_out_1_162_38 (protein)
chain: ELEELLKEAEEAIERARELLERAEEAFAAGDLETAERLLREAADELGRAAQLLREARRLLRELPPEEREKYRERLEELERELDELIDRYTALATEVFLAR
As to B26, the “median log2 fold change” value came out at 0.219.

B27: usp_38_diff_out_1_162_45 (protein)
chain: KVEEVLEEAERLLEEAEKLIEAAEKALAAGDLETARKYLDEAWDKLGELAKLLREARRLRRELSPERQEEVRKRLRELEERADELIDRLTELETEVFLRE
On to B27, for which the “median log2 fold change” value is -0.331.

B28: usp_38_diff_out_1_9_444 (protein)
chain: DVRREIAEALLEALERGLEELERLRARAEAALAAGDLARAEALLRRLVRNARGLEAAAEDLIEMAKEIGDEELARRAEEILERARRLREEAEARLAELAA
With B28, the “median log2 fold change” value was -0.00975.

B29: usp_38_diff_out_20_123_456 (protein)
chain: MEKAKEEAEKLLRRAKQLVENAEQVLKFVKAGVLSEEKAEEYIKSFEEHIKYIEKEVKKLKKEYPELKELLEEVEKEIKKAKKVLKELKEAVEKRKKEEE
As for B29, the “median log2 fold change” value stood at 0.134.

B30: usp_38_diff_out_20_123_448 (protein)
chain: SEALRARAEELLRRAEQLLENAKQILKFVKAGVLSEETVESHIKMIESQIEYIRREIERLRAEDPSLAPLLEEVERVVREVEEVLEEIKKAVEERKKEKA
On to B30, for which the “median log2 fold change” value came to 0.273.

B31: usp_38_diff_out_1_153_31 (protein)
chain: SELEELRERIERLTREARELEREARELIESGEATREKVDELADRLGRLAVELRELRSKAAESGEYYKELKPLFEEAEEALNRAVDALNEAGRLVFEREAE
For B31, the “median log2 fold change” value was 0.15.

B32: usp_38_diff_out_1_162_44 (protein)
chain: AVEETLAQLEEALERAERLIEEAERALEEGDLERARELLDEAADTLGRAAQLLREARRLSRELSPEERARVRERLRELNERLDELIDRLTELEREVFLRE
For B32, the “median log2 fold change” value stood at 0.133.

The record behind these values is the supplement of paper PMC12632987.
